From PubChem BioAssay come the findings set out here.

SMILES strings stand for the structures. Activity calls are given as the source filed them. Unless noted, how the calls were made is not given here.

Experiment [1] is described as follows: resazurin metabolic signal in HepG2 cells – cell-based, resazurin fluorescence, 24 h, PK04 Diversity Set, profiling panel (AID 1172). As to conditions: HepG2 viability, higher = more signal.
Experiment [2] can be described thus: budding yeast growth changes without added modifier – OD600, strain BY4716, 24 h, basal condition, primary screen (AID 1173). As to conditions: S. cerevisiae BY4716 growth, OD600, 24 h; higher = more signal, called active from +8 up or from −8 down.
A short description of experiment [3]: viability profiling in MM1S myeloma cells – cell-based, resazurin fluorescence, basal, 24 h, PK04 Diversity Set, profiling panel (AID 1174).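 Further: MM1S multiple myeloma cell line.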 As to conditions: higher = more signal, called active from +8 up or from −8 down. A general note: Alamar Blue is a resazurin reagent that responds to reducing activity.
Experiment [4] has as its target Dihydroorotate dehydrogenase (quinone), mitochondrial (Plasmodium falciparum (isolate 3D7)) (UniProt Q08210). Put plainly: inhibition of P. falciparum DHODH – biochemical, C-terminal His tag, absorbance 600 nm, primary screen (AID 1175).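 Further: recombinant parasite enzyme with a five histidine tag at its C terminus.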 As to conditions: PfDHODH enzyme, DCIP absorbance 600 nm; higher = more signal, called active from +8 up or from −8 down.
Experiment [5] can be described thus: inhibition of PAO1 biofilm formation – strain PAO1, LB-PBS medium, absorbance 600 nm, primary screen (AID 1176). As to conditions: P. aeruginosa PAO1 growth/biofilm, A600, 12 h; higher = more signal.
Experiment [6] in a line: growth modulation of vineyard yeast isolate – strain RM11-1a, OD600, basal, 24 h, primary screen (AID 1177).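 Further: cultures grown under basal conditions with no added stressor.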 As to conditions: S. cerevisiae RM11-1a growth, OD600, 24 h; higher = more signal, called active from +8 up or from −8 down.
Experiment [7] is described as follows: growth of efflux-deficient E. coli DRC39 – strain DRC39, OD650, 24 h, E. coli filamentation inducers, primary screen (AID 1178).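 Further: growth measured as culture turbidity by optical density at 650 nm.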 As to conditions: E. coli DRC39 acrAB, higher = more signal, called active from +8 up or from −8 down.
Experiment [8] is described as follows: growth of efflux-deficient E. coli DRC39 – strain DRC39, OD650, 48 h, E. coli filamentation inducers, primary screen (AID 1179).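 Further: screen aims at cell division blockers that make cells filament.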 As to conditions: E. coli DRC39 delta-acrAB growth, higher = more signal, called active from +8 up or from −8 down.
A short description of experiment [9]: viability profiling in RPMI8226 myeloma cells – cell-based, resazurin fluorescence, basal, 24 h, PK04 Diversity Set, profiling panel (AID 1180).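 Further: RPMI8826 multiple myeloma cell line at 5000 cells per well.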 As to conditions: higher = more signal.
In experiment [10] the target is E3 ubiquitin-protein ligase XIAP (Homo sapiens) (UniProt P98170). The experiment in a line: small molecules binding XIAP protein – biophysical, small-molecule microarray, fluorescence 635 nm, primary screen (AID 1181).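 Further: score merges 667 nm emission and signal to noise over triplicate slides.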 As to conditions: higher = more signal.
For experiment [11], the system named is XIP peptide (Xip251-270) binding. Put plainly: XIP fragment 251-270 binding compounds – biochemical, small-molecule microarray, fluorescence 635/667 nm, 0.1 µg/mL protein, primary screen (AID 1182). As to conditions: fluorescent protein binding, 635 nm, higher = more signal, called active from +8 up or from −8 down.
In a further experiment the test system is XIP peptide (Xip251-270). The experiment in a line: compounds binding XIP fragment 251-270 – biochemical, small-molecule microarray, fluorescence 635/667 nm, 0.5 µg/mL protein, primary screen (AID 1183). As to conditions: fluorescence 635 nm, higher = more signal.
Experiment [12] in a line: blood-stage malaria parasite viability loss – strain 3D7, DAPI fluorescence, 100 nL, primary screen (AID 1184).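 Further: parasites grown inside human red blood cells in medium with human serum.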 As to conditions: P. falciparum 3D7 growth, 3 d, higher = more signal.
The target in experiment [13] is Homeobox protein Hox-A13 (Mus musculus) (UniProt Q62424). The experiment in a line: disruptors of Hoxa13 oligonucleotide interaction – biochemical, fluorescence polarization, labeled oligonucleotide, primary screen (AID 1185). As to conditions: Hoxa13:DNA binding, 15 min, higher = more signal, called active from +8 up or from −8 down.
Experiment [14] is described as follows: blockers of DNA damage checkpoint Chk1 activation – imaging, HeLa, hydroxyurea, phospho-Chk1 antibody, percent positive cells, primary screen (AID 1186). As to conditions: hydroxyurea-induced phospho-Chk1 immunofluorescence imaging, higher = more signal.
The nature of experiment [15]: blockers of DNA damage checkpoint Chk1 activation – imaging, HeLa, hydroxyurea, phospho-Chk1 nuclear intensity, primary screen (AID 1187). As to conditions: hydroxyurea-induced phospho-Chk1 immunofluorescence imaging, higher = more signal.

Sequence of Homeobox protein Hox-A13 (Mus musculus) (Q62424 whole entry, looked up): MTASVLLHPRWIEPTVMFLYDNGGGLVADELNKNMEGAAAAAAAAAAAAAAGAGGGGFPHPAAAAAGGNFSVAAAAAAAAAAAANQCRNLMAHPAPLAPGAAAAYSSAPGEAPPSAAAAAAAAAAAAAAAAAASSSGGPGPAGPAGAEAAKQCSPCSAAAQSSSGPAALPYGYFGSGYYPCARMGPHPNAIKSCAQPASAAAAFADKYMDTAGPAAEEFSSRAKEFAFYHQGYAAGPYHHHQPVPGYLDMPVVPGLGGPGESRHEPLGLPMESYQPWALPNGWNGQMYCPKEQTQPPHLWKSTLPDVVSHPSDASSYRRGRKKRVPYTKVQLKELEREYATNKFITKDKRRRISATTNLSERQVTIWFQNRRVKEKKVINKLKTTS
Sequence of Dihydroorotate dehydrogenase (quinone), mitochondrial (Plasmodium falciparum (isolate 3D7)) (Q08210 whole entry, looked up): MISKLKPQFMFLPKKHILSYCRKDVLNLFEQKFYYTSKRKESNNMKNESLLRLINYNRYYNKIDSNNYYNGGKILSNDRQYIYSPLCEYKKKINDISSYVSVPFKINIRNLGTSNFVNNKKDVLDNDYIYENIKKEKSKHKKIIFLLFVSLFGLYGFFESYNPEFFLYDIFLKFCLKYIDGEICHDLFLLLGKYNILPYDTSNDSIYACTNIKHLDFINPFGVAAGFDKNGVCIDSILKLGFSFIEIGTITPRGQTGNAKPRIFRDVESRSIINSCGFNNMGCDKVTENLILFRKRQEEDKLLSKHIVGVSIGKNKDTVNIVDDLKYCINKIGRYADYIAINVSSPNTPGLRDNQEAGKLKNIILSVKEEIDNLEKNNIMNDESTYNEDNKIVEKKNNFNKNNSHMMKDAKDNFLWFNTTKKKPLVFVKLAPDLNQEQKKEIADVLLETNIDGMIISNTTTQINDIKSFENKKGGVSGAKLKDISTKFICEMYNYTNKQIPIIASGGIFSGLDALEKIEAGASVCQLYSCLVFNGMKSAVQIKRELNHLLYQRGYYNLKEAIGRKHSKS
Sequence of E3 ubiquitin-protein ligase XIAP (Homo sapiens) (P98170 whole entry, looked up, the tested form may be a part): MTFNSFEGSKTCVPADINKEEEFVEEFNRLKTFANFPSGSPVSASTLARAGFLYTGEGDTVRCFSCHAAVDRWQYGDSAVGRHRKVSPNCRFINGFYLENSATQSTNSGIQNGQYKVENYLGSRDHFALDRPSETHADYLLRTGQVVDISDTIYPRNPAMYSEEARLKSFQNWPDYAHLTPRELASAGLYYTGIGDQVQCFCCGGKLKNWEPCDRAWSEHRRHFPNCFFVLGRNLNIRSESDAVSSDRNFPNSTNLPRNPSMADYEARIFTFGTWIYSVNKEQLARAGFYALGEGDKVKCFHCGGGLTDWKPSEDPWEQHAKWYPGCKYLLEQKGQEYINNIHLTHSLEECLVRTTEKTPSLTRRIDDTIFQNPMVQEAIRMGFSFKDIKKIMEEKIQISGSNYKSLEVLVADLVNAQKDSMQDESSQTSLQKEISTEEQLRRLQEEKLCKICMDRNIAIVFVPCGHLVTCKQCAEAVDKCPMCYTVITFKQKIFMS

As for `C[C@@H]1NC(=O)C([C@@H](C)OCc2ccccc2)NC(=O)[C@@]23C(=O)N[C@@H](Cc4ccccc4)C2[C@H](C)[C@@]2(C)O[C@H]2C3/C=C/C/C=C\CNC1=O` (stereo not given in full), the z-score in experiment [1] was -0.847; in experiment [2], -0.399 (inactive); in [3], 0.026 (inactive); in [5] it was 0.625 (inactive); in experiment [6], 0.533 (inactive); in experiment [7] it was -0.602 (inactive). Further, the z-score in experiment [8] is -0.426 (inactive); in experiment [9], -0.104; in experiment [12], 0.0074; in [13], -7.4 (inactive); in experiment [14], -0.0202 (inactive); in experiment [15] it was -0.0344 (inactive). The composite z-score in experiment [4] is -0.0288 (inactive); in [10] it was -0.291; in experiment [11], -0.501 (inactive); with XIP peptide (Xip251-270) it was -0.458.
As for `CC(C)=CCCC(C)=CC(O)C1C=CC2C(=O)NC(=O)C2N1Nc1ccccn1` (stereo not given), the z-score in [1] was -1.33; in experiment [2] it was 0.386 (inactive); in [3], -0.58 (inactive); in [5], 1.55 (inactive); in experiment [6], -0.881 (inactive); in experiment [7] it was -0.222 (inactive). Further, the z-score in experiment [8] was 0.528 (inactive); in [9], -0.754; in experiment [12], 0.563; in [13], -4.67 (inactive); in experiment [14], 0.282 (inactive); in [15], -0.0205 (inactive). The composite z-score in [4] is 0.242 (inactive); in experiment [10], 0.0602; in [11], 0.113 (inactive); in the experiment on XIP peptide (Xip251-270), 0.628.
Consider `COC(=O)[C@@]1(Cc2ccc(OC)cc2)[C@H]2c3cc(C(=O)N4CCCC4)n(Cc4c(CO)[nH]cc(C)c4=O)c3C[C@H]2CN1C(=O)c1ccccc1`, for which the z-score in experiment [1] was 0.229; in experiment [2], 0.684 (inactive); in experiment [3], 0.421 (inactive); in experiment [5] it was 0.548 (inactive); in experiment [6], 0.124 (inactive); in experiment [7], 0.153 (inactive). Besides, the z-score in experiment [8] was 1.17 (inactive); in [9], 0.572; in experiment [12], -1.56; in experiment [13] it was -5.39 (inactive); in experiment [14], -0.166 (inactive); in experiment [15] it was 0.0081 (inactive). The composite z-score is -1.21 (inactive) in experiment [4], 0.477 in [10], 1.1 (inactive) in [11] and 0.523 in the experiment with XIP peptide (Xip251-270).
With `CO[C@H]1O[C@H](CO)[C@@H](OC(=O)Nc2ccccc2-c2ccccc2)[C@H](OC(=O)Nc2ccccc2)[C@H]1OC(=O)Nc1ccccc1`, the z-score is -1.68 in [1]; 0.788 (inactive) in experiment [2]; -3.07 (inactive) in experiment [3]; 2.11 (inactive) in experiment [5]; 2.81 (inactive) in experiment [6]; 1.15 (inactive) in experiment [7]. Further, the z-score in experiment [8] was 0.172 (inactive); in experiment [9], -2.06; in experiment [12], -2.14; in [13] it was -3.21 (inactive); in experiment [14], -0.392 (inactive); in experiment [15] it was -0.15 (inactive). For the same compound, the composite z-score is -0.0626 (inactive) in experiment [4], 0.0479 in [10], -0.249 (inactive) in [11] and 0.915 with XIP peptide (Xip251-270).
Take `O=C(O)[C@H](Cc1ccccc1)n1cc(C2(O)CCCCC2)nn1`: the z-score in [1] was -0.466; in experiment [2], -0.415 (inactive); in experiment [3] it was -0.625 (inactive); in [5], 0.055 (inactive); in experiment [6], -0.563 (inactive); in experiment [7], -0.128 (inactive). Moreover, the z-score is -0.477 (inactive) in [8]; -0.88 in experiment [9]; 0.074 in [12]; -1.04 (inactive) in [13]; 0.402 (inactive) in experiment [14]; -0.535 (inactive) in experiment [15]. The composite z-score was -1.6 (inactive) in experiment [4], -0.0668 in experiment [10], -0.0467 (inactive) in [11] and 0.0248 in the experiment with XIP peptide (Xip251-270).
For `CN(C)CCCC[C@@H]1NC(=O)[C@@H]2C[C@H](C(=O)NCCCCCN)[C@H](c3cccc(OCCO)c3)N2C1=O`, the z-score in experiment [1] was 0.881; in experiment [2], -0.985 (inactive); in experiment [3] it was 1.49 (inactive); in [5] it was 0.531 (inactive); in [6], -2.59 (inactive); in experiment [7], 2.01 (inactive). In addition, the z-score is 2.02 (inactive) in [8]; 0.819 in experiment [9]; -0.0568 in experiment [12]; -1.29 (inactive) in experiment [13]; -0.523 (inactive) in experiment [14]; 0.0431 (inactive) in experiment [15]. In addition, the composite z-score is -0.417 (inactive) in [4], -0.184 in experiment [10], 1.14 (inactive) in [11] and 0.898 with XIP peptide (Xip251-270).
For `[N-]=[N+]=NCc1ccccc1[C@@H]1OC(c2ccc(OCCCO)cc2)=N[C@]1(Cc1ccccc1N=[N+]=[N-])C(=O)NCC(O)CO` (stereo not given in full), the z-score in experiment [1] is -0.897; in experiment [2] it was -0.815 (inactive); in [3], -0.954 (inactive); in experiment [5], 0.507 (inactive); in experiment [6], 0.628 (inactive); in [7], -0.0582 (inactive). Also, the z-score is 0.625 (inactive) in experiment [8]; -1.47 in [9]; -2.31 in experiment [12]; -2.19 (inactive) in experiment [13]; -0.168 (inactive) in experiment [14]; 0.0749 (inactive) in experiment [15]. Also, the composite z-score was -0.728 (inactive) in experiment [4], 0.243 in experiment [10], 1.45 (inactive) in experiment [11] and 0.5 in the experiment on XIP peptide (Xip251-270).
As to `COCCOC(=O)N1C(=O)[C@@]2(c3ccccc31)[C@H](c1ccc(O)cc1)N1[C@H](c3ccccc3)[C@H](c3ccccc3)OC(=O)[C@H]1[C@@H]2C(=O)N1CCCCCCC1`, the z-score is 0.0454 in experiment [1]; -0.712 (inactive) in experiment [2]; 0.0065 (inactive) in [3]; 1.57 (inactive) in experiment [5]; -0.122 (inactive) in experiment [6]; -0.391 (inactive) in [7]. Further, the z-score in experiment [8] is -1.88 (inactive); in experiment [9], 0.248; in [12] it was -1.01; in [13] it was 0.899 (inactive); in experiment [14], -0.0437 (inactive); in experiment [15], 0.157 (inactive). Further, the composite z-score is 0.161 (inactive) in [4], 0.587 in [10], 4.66 (inactive) in experiment [11] and 0.91 in the experiment on XIP peptide (Xip251-270).
For the compound `CN(C)CCCC[C@@H]1NC(=O)[C@H]2C[C@@H](C(=O)O)[C@@H](c3ccc(O)cc3)N2C1=O`, the z-score in [1] is -0.401; in experiment [2], -1.23 (inactive); in experiment [3] it was 0.41 (inactive); in experiment [5], 1.5 (inactive); in [6], -0.304 (inactive); in experiment [7], 0.679 (inactive). Besides, the z-score in [8] was -0.454 (inactive); in experiment [9], -0.34; in [12], -0.947; in [13], -1.63 (inactive); in experiment [14] it was 0.7 (inactive); in experiment [15], 0.571 (inactive). Besides, the composite z-score in [4] is -0.676 (inactive); in [10] it was 2.02; in experiment [11], 3.67 (inactive); in the experiment with XIP peptide (Xip251-270), 0.843.
Turning to `CN(C)CCCNC(=O)[C@@H]1c2ccccc2C(=O)N(Cc2ccccc2C(F)(F)F)[C@H]1c1ccc(CO)cc1`, the z-score in experiment [1] is 0.788; in experiment [2] it was -0.779 (inactive); in [3] it was 0.744 (inactive); in experiment [5] it was -0.534 (inactive); in experiment [6], 0.171 (inactive); in experiment [7], 0.858 (inactive). Also, the z-score in [8] was 0.783 (inactive); in experiment [9], 0.7; in [12], -0.944; in experiment [13], -2.62 (inactive); in experiment [14] it was -0.316 (inactive); in [15], -0.164 (inactive). The composite z-score in [4] was -0.0587 (inactive); in experiment [10], -0.0344; in [11] it was -0.638 (inactive); in the experiment on XIP peptide (Xip251-270), 0.0067.
